# Laboratory results published in the supplement of paper PMC10127200.
# Where a name gives a salt, the structure may show the parent alone.
# Columns and labels:
# Assay in all cases: Euclidean distance of Cell Painting phenotypic profile (signed KS, 77 features) to DMSO centroid (dimensionless distance); 5 or 10 uM (library dependent); higher = stronger phenotypic change vs DMSO (phenoactivity)
# Conditions in all cases: 48 h
# 786-O = system: 786-O
# Procedure, shortened: (§1)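 Stained cells were imaged confocally at 20X with 9 fields per well, after 48 h of exposure to library compounds at 10 or 5 uM (set by library; 0.1% DMSO final). The cells were five cancer lines and a healthy fibroblast line. From the images, Harmony extracted 77 features, each expressed as a signed Kolmogorov-Smirnov statistic relative to same-plate vehicle wells. Phenoactivity is measured as Euclidean distance to the median vehicle profile, using plate-position-corrected, correlation-weighted profiles averaged across replicates at the top dose.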
# A549 = system: A549
# Procedure, shortened: as §1
# DU145 = system: DU145
# Procedure, shortened: as §1
# FB = system: FB
# Procedure, shortened: as §1
# HEPG2 = system: HEPG2
# Procedure, shortened: as §1
# OVCAR4 = system: OVCAR4
# Procedure, shortened: as §1
Structure (SMILES),Euclidean distance (786-O),Euclidean distance (A549),Euclidean distance (DU145),Euclidean distance (FB),Euclidean distance (HEPG2),Euclidean distance (OVCAR4)
CC(C)C[C@H](NC(=O)[C@H](Cc1ccccc1)NC(=O)c1cnccn1)B(O)O [Bortezomib],5.28,3.87,6.56,6.53,4.55,5.51
Cc1ccc(C)c(OCCCC(C)(C)C(=O)O)c1 [Gemfibrozil],1.23,0.801,1.51,1.06,1.97,1.02
C=C1/C(=C\C=C2/CCC[C@]3(C)[C@@H]([C@H](C)CCCC(C)C)CC[C@@H]23)C[C@@H](O)C[C@@H]1O [Alfacalcidol],2.68,1.49,6.28,1.73,0.811,1.5
Clc1ccc(C(Cn2ccnc2)OCc2ccc(Sc3ccccc3)cc2)c(Cl)c1 (centres undefined) [Fenticonazole Nitrate],1.13,0.887,1.51,1.21,2.16,1.35
COC1=CC(=O)C[C@@H](C)[C@]12Oc1c(Cl)c(OC)cc(OC)c1C2=O [Griseofulvin],0.605,0.678,0.803,1.48,0.745,0.81
COc1cc(C(=O)OCCCCNC(=N)N)cc(OC)c1O [Leonurine],1.19,0.869,0.698,1.29,0.641,0.953
Cc1ncc(CO)c(CO)c1O [Pyridoxine HCl],0.686,0.861,0.642,0.7,0.426,1.11
CCN(CC)CCNC(=O)c1ccc(N)cc1 [Procainamide HCl],0.693,1.02,0.74,0.787,0.326,1.07
CCC[C@H](N[C@H]1CCc2cc(F)cc(F)c2C1)C(=O)Nc1cn(C(C)(C)CNCC(C)(C)C)cn1,1.07,1.25,0.825,0.705,1.07,2.26
CC[C@H]1OC(=O)C[C@@H](O)[C@H](C)[C@@H](O[C@@H]2O[C@H](C)[C@@H](O)[C@H](N(C)C)[C@H]2O)[C@@H](CCN2C[C@H](C)C[C@H](C)C2)C[C@@H](C)C(=O)/C=C/C(C)=C/[C@@H]1CO[C@@H]1O[C@H](C)[C@@H](O)[C@@H](OC)[C@H]1OC [Tilmicosin],0.767,0.579,0.777,0.841,1.09,0.801
O=C(O)CSc1nnc(Br)n1-c1ccc(C2CC2)c2ccccc12 [Lesinurad],0.529,0.673,0.762,0.983,1.61,0.826
N=C(N)Nc1ccc(C(=O)Oc2ccc3cc(C(=N)N)ccc3c2)cc1 [Nafamostat Mesylate],1.58,1.62,1.06,1.02,0.93,1.24
CC[C@H](C)C(=O)O[C@H]1C[C@H](O)C=C2C=C[C@H](C)[C@H](CC[C@@H](O)C[C@@H](O)CC(=O)O)[C@H]21 [Pravastatin sodium],0.813,0.763,0.709,0.425,0.254,0.778
O=C(c1ccc(OCCN2CCCCC2)cc1)c1c(-c2ccc(O)cc2)sc2cc(O)ccc12 [Raloxifene],2.37,2.49,2.15,2.23,2.54,2.52
CCCCC(=O)O[C@]1(C(=O)CO)[C@@H](C)C[C@H]2[C@@H]3CCC4=CC(=O)C=C[C@]4(C)[C@@]3(F)[C@@H](O)C[C@@]21C [Betamethasone Valerate],1.33,1.98,2.2,1.71,0.591,2.13
Cc1nc(C#Cc2ccnc(Cl)c2)c(C)n1-c1ccc(OC(F)(F)F)cc1,0.836,0.736,0.706,0.731,0.904,1.2
CC(=O)N(O)CCCCCNC(=O)CCC(=O)N(O)CCCCCNC(=O)CCC(=O)N(O)CCCCCN [Deferoxamine mesylate],2.45,2.58,6.88,2.61,2.02,2.86
CC(C)COc1ccc(CNC(=O)N(Cc2ccc(F)cc2)C2CCN(C)CC2)cc1 [Pimavanserin],4.02,4.29,3,5.4,5.24,3.47
COc1nccnc1NS(=O)(=O)c1ccc(N)cc1 [Sulfalene(SMPZ)],0.789,1.44,1.18,1.41,0.406,0.917
Cc1cc(C)c(CNC(=O)c2cc(-c3ccc(CN4CCOCC4)cc3)cc3c2cnn3C2CCCC2)c(=O)[nH]1,1.48,1.7,0.808,1.97,1.44,0.692
COc1ccc2[nH]c([S@@+]([O-])Cc3ncc(C)c(OC)c3C)nc2c1 [Esomeprazole Sodium],1.75,1.36,1.05,0.915,1.26,1.34
O=C1NC(=O)C(c2ccccc2[N+](=O)[O-])=C1Nc1ccc(O)c(Cl)c1,1.2,0.916,0.978,0.936,0.886,1.1
Cc1ccc2nc(NCCN)c3ncc(C)n3c2c1,0.585,1.64,1.21,1.55,2.99,1.57
C[N+](C)(C)CCO.[Cl-] [Choline Chloride],0.795,0.549,0.73,0.801,0.682,1.46
